From PubChem
Most compounds without a hit are left out; they make up all but 8.2% or so of the library.
MCF10A rerep: A quantitative high throughput screen for small molecules that induce DNA re-replication in MCF 10a normal breast cells; MCF 10A DNA re-replication, Hoechst nuclear intensity, 48 h; Potency, µM (top dose mostly 46.1 µM), hits mostly activators; 2.9% of 350,000 active; note: nearly all actives have a fitted effect of over 50% in size
SW480 rereplic: A quantitative high throughput screen for small molecules that induce DNA re-replication in SW480 colon adenocarcinoma cells. SW480 DNA re-replication, Hoechst DNA content imaging, 48 h. Potency, µM (top dose mostly 46.1 µM), most hits filed as activators. 1.8% of 340,000 active. AID 624297, 2012; note: nearly all actives have a fitted effect of over 55% in size
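Hoechst fluorescence of nuclei (405 nm excitation, 500-530 nm emission) measured by plate-scanning imager after 48 hr compound exposure at 37 C; re-replication scored as increased number of nuclei with elevated intensity.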
KB-3-1 tox: qHTS assay for MDR1-selective chemotherapeutics: Primary screen using the parental adenocarcinoma cell KB-3-1; AID 1347075, 2019; 1.4% of 400,000 active; KB-3-1 viability, CellTiter-Glo ATP luminescence, 72 h; Potency, µM (doses to about 46.1 µM), actives largely listed as cytotoxic; note: nearly all actives have a fitted effect of over 60% in size
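Luminescent ATP read-out (CellTiter-Glo) measures survival of drug-naive KB-3-1 cells after 72 h compound exposure at 37 °C. Titration series was screened from lowest to highest concentration, with DMSO vehicle plates as background controls.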
KB-V1 cytotox: qHTS assay for MDR1-selective chemotherapeutics: Primary screen using the drug-selected MDR subline cells KB-V1 | AID 1347076, 2019 | Potency, µM (titrated, usually from 46.1 µM), most hits filed as cytotoxic | KB-V1 MDR cells viability, CellTiter-Glo, 72 h | 3.4% of 400,000 active; note: nearly all actives have a fitted effect of over 60% in size
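Compound-treated KB-V1 multidrug-resistant cells, 72 h, 37 degrees C; viability by CellTiter-Glo. Fitted qHTS curves give the values.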
ELG1 DNA repair: qHTS screen for small molecules that inhibit ELG1-dependent DNA repair in human embryonic kidney (HEK293T) cells expressing luciferase-tagged ELG1. HEK293T ELG1-luciferase reporter, luminescence, 16 h; DNA damage induced by 5-fluorouridine. 2.3% of 330,000 active. Potency, µM (series often up to 46.1 µM), actives largely listed as inhibitors; note: nearly all actives have a fitted effect of over 55% in size
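DMSO vehicle served as the neutral condition. Each well held 2,000 cells given 5-fluorouridine plus compound; after 16 hr at 37 °C/5% CO2, ONE-Glo was added and luciferase measured 30 min later.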
Each line names hits and unclear results; the compound was inactive in the other large screens. Calls come from the whole dose curve; as a rule, active = well fitted curve in the direction sought with a large enough effect; inconclusive = small, poorly fitted or top-dose-only effect, or another doubt; inactive = no such curve, though single readings can be large; an effect the other way counts as inactive or inconclusive.

Cc1ccc(-c2nn(-c3ccccc3)cc2CO)cc1	ELG1 DNA repair inconclusive
Cc1ccsc1C(=O)OCC(=O)N1C(C)CCCC1C (stereo unspecified)	KB-V1 cytotox inconclusive, ELG1 DNA repair inconclusive
O=S(=O)(Nc1nc2ccccc2nc1N1CCN(c2ccccc2F)CC1)c1ccc(Cl)cc1	MCF10A rerep 10µM, KB-3-1 tox 11µM, KB-V1 cytotox inconclusive, ELG1 DNA repair 18µM
O=[N+]([O-])c1cc(S(=O)(=O)NCCCN2CCOCC2)ccc1Cl	MCF10A rerep 16.4µM, SW480 rereplic inconclusive, ELG1 DNA repair inconclusive
O=C(CCS(=O)(=O)c1ccc(F)cc1)Nc1nc(-c2ccccn2)cs1	KB-3-1 tox inconclusive, ELG1 DNA repair inconclusive
COc1ccc(CN(C)CC(=O)NC(=O)NCc2ccccc2)cc1OC	none
CCOC(=O)N1CCN(C(=O)C(c2ccccc2)c2ccccc2)CC1	MCF10A rerep inconclusive, SW480 rereplic inconclusive, KB-V1 cytotox 4.11µM
O=C(/C=C/c1ccccc1)NC(=S)Nc1ccccc1C(=O)NC1CCCCC1	KB-V1 cytotox inconclusive
C=C1C=C(C(F)F)n2ncc(C(=O)NCCc3ccc(Cl)cc3)c2N1	none (no result: MCF10A rerep, SW480 rereplic, ELG1 DNA repair)
COc1ccc(OC)c(C2CC(=O)c3c([nH]c(C(=O)OCC4CCCO4)c3C)C2)c1 (stereo unspecified)	MCF10A rerep 14.6µM, SW480 rereplic inconclusive, KB-3-1 tox 9.2µM, KB-V1 cytotox inconclusive, ELG1 DNA repair 10.3µM
COc1ccccc1-c1cccc([C@@H]2C[C@H]3[C@H](CON3C)CN2C)c1	none (no result: ELG1 DNA repair)
O=C(Nc1ccc(-c2csc(Nc3ccccc3)n2)cc1)c1cc([N+](=O)[O-])cc(C(F)(F)F)c1	KB-3-1 tox 15µM, KB-V1 cytotox inconclusive, ELG1 DNA repair 9.2µM
O=C(Nc1cc(F)ccc1F)C1CCCN(c2ncnc3c2nc2n3CCCCC2)C1 (stereo unspecified)	KB-3-1 tox inconclusive, KB-V1 cytotox inconclusive, ELG1 DNA repair inconclusive
COc1cccc(-c2csc(N3CCN(CC(=O)NNC(=O)c4ccc(Br)cc4)CC3)n2)c1	SW480 rereplic 15µM, KB-3-1 tox inconclusive, KB-V1 cytotox inconclusive, ELG1 DNA repair inconclusive
Cc1noc(NS(=O)(=O)c2ccc(NC(=O)COc3ccccc3Br)cc2)c1C	none (no result: MCF10A rerep, SW480 rereplic, ELG1 DNA repair)
COc1ccc(-c2nnn(Cc3ccccc3)n2)cc1OC	none
Cc1ccc(CN2CC(C(=O)N3CCN(S(=O)(=O)c4ccc(C(C)C)cc4)CC3)CC2=O)cc1 (stereo unspecified)	KB-V1 cytotox inconclusive, ELG1 DNA repair 12µM
CCOc1ccccc1CNC(=O)Cn1nc(C)c2c(C)n(-c3ccc(C)cc3)nc2c1=O	ELG1 DNA repair 2.9µM
CCOc1ccc2cc(C3CC(c4ccco4)=NN3S(=O)(=O)c3ccccc3)c(Cl)nc2c1 (stereo unspecified)	KB-V1 cytotox 5.8µM
CC(=O)Cc1nsc(NC(=O)c2oc(-c3ccccc3Cl)cc2C)n1	MCF10A rerep inconclusive
O=S(=O)(c1ccc(Cl)c(Cl)c1)c1snnc1-c1ccccc1	MCF10A rerep 4.61µM, SW480 rereplic 1.3µM, KB-3-1 tox 5.17µM, KB-V1 cytotox inconclusive
Cc1cccc2sc(NC(=O)C3CC3)nc12	MCF10A rerep inconclusive
COC(=O)c1cc(Cc2ccc(N)c(C(=O)OC)c2)ccc1N	KB-3-1 tox inconclusive, KB-V1 cytotox 21µM
CCOn1c(-n2nc(C)cc2C)nc2ccccc2c1=O	none
CC1=NNC(=O)/C1=C\c1cn(-c2ccccc2)nc1-c1ccccc1	MCF10A rerep 3.7µM, KB-3-1 tox inconclusive, KB-V1 cytotox inconclusive, ELG1 DNA repair inconclusive
CN(C(=O)c1cccc(NC(=O)Cc2cccc(NC(=O)C3CCN(C(=O)C4CCC4)CC3)c2)c1)C1CCC1	SW480 rereplic inconclusive (no result: ELG1 DNA repair)
COc1cc(/C=C2\SC(=O)NC2=O)ccc1Oc1ccc([N+](=O)[O-])cc1[N+](=O)[O-]	MCF10A rerep 20.6µM, ELG1 DNA repair inconclusive
